In assay [1] the target is T1, Protein deacetylase HDAC6 (Homo sapiens) (UniProt Q9UBN7).
T1 sequence (whole entry): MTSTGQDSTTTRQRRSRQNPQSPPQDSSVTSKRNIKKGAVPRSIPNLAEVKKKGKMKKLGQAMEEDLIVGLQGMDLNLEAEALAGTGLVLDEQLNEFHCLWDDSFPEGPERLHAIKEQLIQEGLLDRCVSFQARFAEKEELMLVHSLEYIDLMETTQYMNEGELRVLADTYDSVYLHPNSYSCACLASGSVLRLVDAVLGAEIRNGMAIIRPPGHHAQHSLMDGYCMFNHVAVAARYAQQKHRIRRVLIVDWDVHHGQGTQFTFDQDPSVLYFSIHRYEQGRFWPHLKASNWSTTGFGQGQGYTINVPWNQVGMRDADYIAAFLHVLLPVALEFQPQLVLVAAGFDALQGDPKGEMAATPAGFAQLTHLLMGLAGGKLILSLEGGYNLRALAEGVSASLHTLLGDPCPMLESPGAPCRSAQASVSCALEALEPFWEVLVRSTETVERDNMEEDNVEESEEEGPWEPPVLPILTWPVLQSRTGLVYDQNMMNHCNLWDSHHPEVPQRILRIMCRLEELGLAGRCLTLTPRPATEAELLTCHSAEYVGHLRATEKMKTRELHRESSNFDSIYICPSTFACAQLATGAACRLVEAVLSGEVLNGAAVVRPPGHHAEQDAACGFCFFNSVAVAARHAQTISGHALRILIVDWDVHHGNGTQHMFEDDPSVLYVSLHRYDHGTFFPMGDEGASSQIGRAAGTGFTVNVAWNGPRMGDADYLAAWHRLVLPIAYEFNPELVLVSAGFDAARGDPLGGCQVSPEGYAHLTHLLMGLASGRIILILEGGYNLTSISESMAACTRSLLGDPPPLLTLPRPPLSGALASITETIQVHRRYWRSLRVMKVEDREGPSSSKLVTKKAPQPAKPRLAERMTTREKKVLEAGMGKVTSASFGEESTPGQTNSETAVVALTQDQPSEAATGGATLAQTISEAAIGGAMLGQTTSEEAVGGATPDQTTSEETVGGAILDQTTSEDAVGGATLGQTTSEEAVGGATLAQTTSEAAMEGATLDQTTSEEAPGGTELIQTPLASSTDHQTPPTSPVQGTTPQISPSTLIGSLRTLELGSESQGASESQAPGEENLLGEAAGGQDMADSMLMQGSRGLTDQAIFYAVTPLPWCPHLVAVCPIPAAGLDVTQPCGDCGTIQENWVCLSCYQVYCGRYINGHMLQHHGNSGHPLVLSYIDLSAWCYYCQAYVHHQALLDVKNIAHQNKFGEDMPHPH
As to conditions: at 10 µM.

In assay [2] the target is Protein deacetylase HDAC6 (Homo sapiens) (UniProt Q9UBN7). As to conditions: at 10 µM. The source holds these as a separate data set.

Out of some 5,600 compounds screened, about 150 (2.7%) showed an effect of 50% or more. The sample holds strong results, similar compounds and a random draw of the others, so the mix is not that of the screen.

For 62 compounds, inhibition results are on record in ChEMBL document CHEMBL4808148, “HDAC6 screening dataset using tau-based substrate in an enzymatic assay yields selective inhibitors and activators” (2021).

For orientation: inhibition means the change of the read-out against control, counted positive when it falls. Regarding `COc1ccc(-c2c(C)c(C(=O)NN3CCCCC3)nn2-c2ccc(Cl)cc2Cl)cc1`, in assay [1], the inhibition was 3.52%. Consider `O=S1(=O)N[C@H]2CCCN2c2ccccc21`, for which the inhibition in assay [1] came out at -6.18%. On to `O=C(N/N=C/c1ccc(O)c(O)c1)c1cc2ccccc2cc1O`, for which the inhibition in assay [1] was 32.8%. With `CN[C@@H](C)C(=O)N[C@H](C(=O)N1CCC[C@H]1C(=O)Nc1sc(-c2ncco2)nc1-c1ccccc1)C1CCCCC1`, the inhibition in assay [1] turned out to be -6.76%. Take `Cc1nc(-c2ccc(OCC(C)C)c(C#N)c2)sc1C(=O)O`: the inhibition in assay [1] worked out at 98.8%. Turning to `O=C(O)CCn1c2c(c3ccccc31)C[C@H](NS(=O)(=O)c1ccc(F)cc1)CC2`, in assay [1], the inhibition was determined as 0.51%.

As for `O=C(O)COc1ccc(/C=C2\SC(=O)NC2=O)cc1`, the inhibition in assay [1] was 95%. Regarding `Fc1ccc(-c2nc(-c3c(F)cccc3F)[nH]c2-c2ccncc2)cc1`, the inhibition in assay [1] was -5.55%. On the same count and under the same terms, under `CCCCCCCCCCCCCCCC(=O)N[C@@H](CCC(=O)NCCCC[C@H](NC(=O)[C@H](C)NC(=O)[C@H](C)NC(=O)[C@H](CCC(N)=O)NC(=O)CNC(=O)[C@H](CCC(=O)O)NC(=O)[C@H](CC(C)C)NC(=O)[C@H](Cc1ccc(O)cc1)NC(=O)[C@H](CO)NC(=O)[C@H](CO)NC(=O)[C@@H](NC(=O)[C@H](CC(=O)O)NC(=O)[C@H](CO)NC(=O)[C@@H](NC(=O)[C@H](Cc1ccccc1)NC(=O)[C@@H](NC(=O)CNC(=O)[C@H](CCC(=O)O)NC(=O)[C@H](C)NC(=O)[C@@H](N)Cc1cnc[nH]1)[C@@H](C)O)[C@@H](C)O)C(C)C)C(=O)N[C@@H](CCC(=O)O)C(=O)N[C@@H](Cc1ccccc1)C(=O)N[C@H](C(=O)N[C@@H](C)C(=O)N[C@@H](Cc1c[nH]c2ccccc12)C(=O)N[C@@H](CC(C)C)C(=O)N[C@H](C(=O)N[C@@H](CCCNC(=N)N)C(=O)NCC(=O)N[C@@H](CCCNC(=N)N)C(=O)NCC(=O)O)C(C)C)[C@@H](C)CC)C(=O)O` stands -0.77%. With `Nc1nccs1`, the inhibition in assay [1] worked out at -0.93%. Regarding `CC[C@H](CC[C@@H](C)[C@H]1CC[C@H]2[C@@H]3CC=C4C[C@@H](O[C@@H]5O[C@H](CO)[C@@H](O)[C@H](O)[C@H]5O)CC[C@]4(C)[C@H]3CC[C@]12C)C(C)C`, the inhibition in assay [1] was 2.47%. Same read-out and setting: under `Cc1cc(C)c(N)c(C#Cc2cccc(F)c2)n1` stands 93%; under `Cc1ccc(-c2ccc(F)cc2COc2ccc(CCC(=O)O)cc2)cc1`, 2.57%; under `O=C1c2ccccc2C(=O)C1c1ccc(Cl)cc1`, -0.61%. With `COc1ccc(C(=O)c2ccccc2O)c(O)c1`, in assay [1], the inhibition turned out to be 6.28%. As to `COc1ccc(Cl)c(Nc2nc3ccccc3nc2NS(=O)(=O)c2cccc(NC(=O)C(C)(C)N)c2)c1`, the inhibition in assay [1] is -9.43%. On the same count and under the same terms, under `Clc1cccc(C(c2ccc3[nH]cnc3c2)n2ccnc2)c1` (configuration not stated) stands 0.23%; under `C=Cc1c(C)c2cc3nc(c(CC(=O)O)c4[nH]c(cc5nc(cc1[nH]2)C(C)=C5CC)c(C)c4C(=O)O)C(CCC(=O)O)C3C` (configuration not stated), 8.5%; under `COc1ccc(CNC(=O)Nc2ncc([N+](=O)[O-])s2)cc1`, 64.8%.

Take `COc1cc2c(cc1OC)CN(C(=O)[C@@H](NCc1ccncc1)C(C)(C)C)CC2`: the inhibition in assay [1] was -4.01%. For the compound `N#CCNC(=O)c1ccc(-c2ccnc(Nc3ccc(N4CCOCC4)cc3)n2)cc1`, the inhibition in assay [1] came out at -5.68%. As for `COc1cc(C(=O)N(CCC2CCCN2C)C/C(C)=C/c2ccccc2F)cc(OC)c1OC` (configuration not stated), the inhibition in assay [1] amounted to -2.86%. In the case of `O=C(NO)c1ccc(O)c(O)c1`, the inhibition in assay [1] amounted to 56.3%. The same measure, in the same setting: under `Cc1cc(NC(=O)NCCN2CCC(O)(Cc3ccccc3)CC2)c2ccccc2n1` stands -3.32%; under `CCCCCCCCCCCCCCCCNc1ccc(C(=O)O)cc1`, 2.63%. FLUPENTIXOL, CHEMBL6066864: the inhibition in assay [2] was found to be 14.4%. Regarding `COc1ccc2nc(NC(=O)Nc3ccccc3)sc2c1`, the inhibition in assay [1] stood at 58.2%. On to `Nc1ncc2c(n1)CC(c1ccco1)CC2=O` (configuration not stated), for which the inhibition in assay [1] was 10.6%.

As to `CC(=O)Nc1ccc(C(=O)O)cc1`, the inhibition in assay [1] came to -3.9%. For the compound `NCC(=O)N1C[C@H](NC(=O)c2ccccc2)C[C@H]1C(=O)O`, the inhibition in assay [1] was -0.8%. Take `CCN(CC)c1ccc(/C=N/NC(=O)c2ccc(O)cc2)cc1`: the inhibition in assay [1] is 49.5%. Still for that read-out and setting: under `Cc1cc(C)c(/C=C2\C(=O)Nc3ccccc32)[nH]1` stands 2.33%; under `FC(F)(F)c1cc(NC(=S)Nc2ccc(Br)cc2-c2nnn[nH]2)cc(C(F)(F)F)c1`, 67.5%; under `CC(=O)N[C@H](Cc1c[nH]c2ccccc12)C(=O)OCc1cc(C(F)(F)F)cc(C(F)(F)F)c1`, -8.38%. As to `CCNC(=O)/C=C/c1cccc(Br)c1`, in assay [1], the inhibition was 11.1%.

For the compound `CNC(=O)c1ccccc1Sc1ccc2c(/C=C/c3ccccn3)n[nH]c2c1`, the inhibition in assay [1] was 98.1%. As for `CC(C)C[C@@H](NC(=O)OCC1c2ccccc2-c2ccccc21)C(=O)O`, in assay [1], the inhibition amounted to 3.37%. For CARBOPLATIN, CHEMBL1351, the inhibition in assay [2] was -2.28%.

For `CC(=O)Nc1ccc(CC(=O)O)cc1`, the inhibition in assay [1] was -5.64%. With `O=c1ccc2c(OCCCCOc3ccccc3)c3ccoc3cc2o1`, in assay [1], the inhibition was -4.23%. The same measure, in the same setting: under `CS(=O)(=O)N1CCN(Cc2cc3nc(-c4cccc5[nH]ncc45)nc(N4CCOCC4)c3s2)CC1` stands 3.78%; under `O=C(NCC1CN(c2ccc(N3CCOCC3=O)cc2)C(=O)O1)c1ccc(Cl)s1` (configuration not stated), 2.41%. As to `Cc1cccc(-c2n[nH]cc2-c2ccc3ncccc3n2)n1`, the inhibition in assay [1] is -0.98%. Consider `NC(Cn1ccc(=O)n(Cc2ccccc2C(=O)O)c1=O)C(=O)O` (configuration not stated), for which the inhibition in assay [1] came out at -9.78%. On the same count and under the same terms, under `COc1ccc(-c2cc(=O)c3c(OC)c(OC)c(OC)c(OC)c3o2)cc1OC` stands -7.64%; under `CN(C)C(=O)COC(=O)Cc1ccc(OC(=O)c2ccc(NC(=N)N)cc2)cc1`, 96.5%. With “ACRIFLAVINE HYDROCHLORIDE, CHEMBL5219995”, in assay [2], the inhibition came out at 7.54%. In the case of `N#Cc1cccc(C(=O)Nc2cc(-c3ccccc3)nn2-c2ccccc2)c1`, in assay [1], the inhibition was 12.2%.

As for `COc1ccc(C2C(=O)c3ccccc3C2=O)cc1`, the inhibition in assay [1] came to 97.2%. As for `O[C@H]1CC[C@H](Nc2ncc3nc(Nc4c(F)cc(F)cc4F)n([C@H]4CCOC4)c3n2)CC1`, the inhibition in assay [1] came out at -4.44%. Regarding `COc1cc(Cc2cnc(N)nc2N)cc(OC)c1OC`, the inhibition in assay [1] turned out to be -5.72%. As to `O=C(CN1C(=O)C2(CCCC2)NC[C@H]1c1cc(F)cc(F)c1)Nc1ccc2c(c1)C[C@@]1(C2)C(=O)Nc2ncccc21`, the inhibition in assay [1] was -4.92%. With `O=c1c(-c2ccccc2)c1-c1ccccc1`, in assay [1], the inhibition was 10.5%. Turning to `COc1cccc(-c2ccc(NC(=O)C3=C(C(=O)O)CCC3)c(F)c2)c1`, the inhibition in assay [1] was determined as 94%. In the case of `CCOC(=O)c1ccc(O)cc1`, the inhibition in assay [1] is -0.21%. The same measure, in the same setting: under `COc1cc(/C=C/c2ccc(O)cc2)cc(OC)c1` stands -1.8%; under `N=C(N)c1ccc(/N=N/Nc2ccc(C(=N)N)cc2)cc1`, -8.86%; under `CN(C)Cc1c(C(=O)NCCOc2ccc(C(=O)NO)cc2)oc2ccccc12`, 97.9%. `COC(=O)c1ccc(O)cc1`: the inhibition in assay [1] worked out at 11.4%.

Regarding `O=C(O)CCCCCCCCC(=O)O`, in assay [1], the inhibition was 0.43%. For the compound `N#C/C(=C\c1ccc(O)c(O)c1)C(=O)Nc1ccccc1`, the inhibition in assay [1] is 93.8%. Consider `NC(=O)c1ccc([N+](=O)[O-])cc1Cl`, for which the inhibition in assay [1] is 3.17%.
